# Measurements published in PubChem BioAssay AID1159580 (chemical genetic matrix, 2015).
# In all, about 5,500 compounds went through this assay and about 2,000 (36%) were called active. About 18% were inconclusive and are not listed. Some of the results follow. A number with no mark means an inactive call. Cut-off read from the data, not from the text of the source: active = normalized growth mostly below about 0.91 (no sharp cut-off); inconclusive = no clear call, values can overlap the other calls; inactive = mostly above about 0.92.
# Experiment: chemical genetic growth profiling, strain panel (AID 1159580);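 note: tested at 20 µM; growth read once vehicle control cultures reached saturation at 30 °C; 1 = growth at the plate median or of vehicle wells; lower values mean less growth of the strain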
# Details: S. cerevisiae deletion strains, growth OD
# [1] = locus YAL013W, strain DEP1, active compounds read low
# [2] = locus YBR229C, strain ROT2, active compounds read low
# [3] = locus YDL101C, strain DUN1, active compounds read low
# [4] = locus YDL134C, strain PPH21, active compounds read low
# [5] = locus YDR150W, strain NUM1, active compounds read low
# [6] = locus YEL061C, strain CIN8, active compounds read low
# [7] = locus YGR078C, strain PAC10, active compounds read low
# [8] = locus YHR030C, strain SLT2, active compounds read low
# [9] = locus YHR087W, strain rtc3, active compounds read low
# [10] = locus YJR043C, strain POL32, active compounds read low
# [11] = locus YJR075W, strain HOC1, active compounds read low
# [12] = locus YLR039C, strain RIC1, active compounds read low
# [13] = locus YLR058C, strain SHM2 (second series), active compounds read low
# [14] = locus YLR085C, strain ARP6, active compounds read low
# [15] = locus YLR262C, strain YPT6, active compounds read low
# [16] = locus YML094W, strain GIM5, active compounds read low
# [17] = locus YMR219W, strain ESC1, active compounds read low
# [18] = locus YMR263W, strain SAP30, active compounds read low
# [19] = locus YNL153C, strain GIM3, active compounds read low
# [20] = locus YNL298W, strain CLA4 (second series), active compounds read low
# [21] = locus YNL322C, strain KRE1, active compounds read low
# [22] = locus YNR030W, strain Alg12, active compounds read low
# [23] = locus YPL055C, strain LGE1, active compounds read low
# [24] = locus YPL241C, strain CIN2, active compounds read low
# [25] = locus YPR135W, strain CTF4, active compounds read low
smiles,measurement,setting,value
CC1C(c2ccccc2)OCCN1CN1C(=O)c2ccccc2C1=O (configuration not stated),normalized growth,[1],1.02
same,normalized growth,[2],0.985
same,normalized growth,[3],1.01
same,normalized growth,[4],1.01
same,normalized growth,[5],0.99
same,normalized growth,[6],0.98
same,normalized growth,[7],1.01
same,normalized growth,[8],1.02
same,normalized growth,[9],0.993
same,normalized growth,[10],1.01
same,normalized growth,[11],0.98
same,normalized growth,"locus YKL190W, strain CNB1, active compounds read low",0.987
same,normalized growth,[12],1.05
same,normalized growth,[13],1
same,normalized growth,[14],0.969
same,normalized growth,[15],1.07
same,normalized growth,[16],0.975
same,normalized growth,[17],0.996
same,normalized growth,[18],0.991
same,normalized growth,[19],0.992
same,normalized growth,[20],1
same,normalized growth,[21],0.993
same,normalized growth,[22],1.01
same,normalized growth,[23],0.991
same,normalized growth,[24],0.98
same,normalized growth,[25],1.06
CCCCCCNC(=O)NCCCCCC,normalized growth,[1],0.958
same,normalized growth,[2],0.931
same,normalized growth,[3],0.983
same,normalized growth,[4],0.925
same,normalized growth,[5],0.931
same,normalized growth,[6],0.939
same,normalized growth,[7],0.933
same,normalized growth,[8],0.858
same,normalized growth,[9],0.955
same,normalized growth,[10],0.942
same,normalized growth,[11],0.894
same,normalized growth,[12],0.76 (active)
same,normalized growth,[13],0.933 (active)
same,normalized growth,[14],0.881
same,normalized growth,[15],0.723 (active)
same,normalized growth,[16],0.991
same,normalized growth,[17],0.924 (active)
same,normalized growth,[18],0.98
same,normalized growth,[19],0.986
same,normalized growth,[20],0.991
same,normalized growth,[21],0.914 (active)
same,normalized growth,[22],0.918
same,normalized growth,"locus YOL006C, strain TOP1, active compounds read low",0.858
same,normalized growth,[23],0.959
same,normalized growth,[24],0.982
same,normalized growth,[25],0.824
